# Data from paper PMC7862700, “An all-to-all approach to the identification of sequence-specific readers for epigenetic DNA modifications on cytosine”.
# Key:
# Assay in all cases: DAPPL (digital affinity profiling via proximity ligation, sequencing); 10 mM Tris-HCl pH 7.5, 50 mM NaCl, 1 mM DTT, 4% glycerol, room temperature, 30 min; GST-TFs on glutathione beads, 16-mer random dsDNA library, 0.1% formaldehyde crosslink after washing; high values mean tight binding
# Conditions in all cases: protein: recombinant; tags: N-terminal GST; dsDNA, one strand shown
# [1] = biological target: T1, FLI1 (Homo sapiens, UniProt Q01543 1-452)
# T1 sequence: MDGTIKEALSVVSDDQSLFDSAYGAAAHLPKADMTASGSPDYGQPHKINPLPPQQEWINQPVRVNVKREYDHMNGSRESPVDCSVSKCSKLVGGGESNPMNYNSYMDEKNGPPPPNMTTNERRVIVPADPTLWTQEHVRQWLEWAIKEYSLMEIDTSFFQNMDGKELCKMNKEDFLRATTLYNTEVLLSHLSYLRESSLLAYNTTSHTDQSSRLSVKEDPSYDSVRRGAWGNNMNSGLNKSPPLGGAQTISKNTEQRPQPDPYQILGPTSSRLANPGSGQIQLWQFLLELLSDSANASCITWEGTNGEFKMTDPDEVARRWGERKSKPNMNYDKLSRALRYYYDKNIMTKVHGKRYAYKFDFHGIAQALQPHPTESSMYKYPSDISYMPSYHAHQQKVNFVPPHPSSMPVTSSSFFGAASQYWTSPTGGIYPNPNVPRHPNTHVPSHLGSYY
# Outline: (§1)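 Pools were built from human transcription factors expressed in yeast as GST fusions, captured on glutathione beads and DNA-barcoded, along with a tag-only sample. Incubation with 200 nmole of a 16-mer random double-stranded DNA library lasted 30 min at room temperature in Tris/NaCl/DTT/glycerol buffer, and was followed by washing, 0.1% formaldehyde crosslinking, proximity ligation, PCR amplification and Illumina NextSeq500 sequencing. Binding signal is the quotient of each hexamer's read frequency for a factor and its frequency for the tag-only sample.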
# [2] = biological target: T2, GABPA (Homo sapiens, UniProt Q06546 1-454)
# T2 sequence: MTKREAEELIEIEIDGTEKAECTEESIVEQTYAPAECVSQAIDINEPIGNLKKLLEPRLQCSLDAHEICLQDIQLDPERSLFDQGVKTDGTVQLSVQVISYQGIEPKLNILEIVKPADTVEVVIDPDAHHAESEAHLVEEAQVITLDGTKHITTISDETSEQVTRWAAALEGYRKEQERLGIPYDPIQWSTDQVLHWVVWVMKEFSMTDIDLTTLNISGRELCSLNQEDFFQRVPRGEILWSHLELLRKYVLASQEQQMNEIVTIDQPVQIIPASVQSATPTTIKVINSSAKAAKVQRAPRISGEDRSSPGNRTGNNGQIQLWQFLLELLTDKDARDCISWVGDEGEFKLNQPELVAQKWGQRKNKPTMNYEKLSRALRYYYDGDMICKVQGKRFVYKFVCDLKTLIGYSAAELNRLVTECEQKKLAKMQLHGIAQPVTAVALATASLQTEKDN
# Outline: as §1
# [3] = biological target: T3, ERG (Homo sapiens, UniProt P11308 1-479)
# T3 sequence: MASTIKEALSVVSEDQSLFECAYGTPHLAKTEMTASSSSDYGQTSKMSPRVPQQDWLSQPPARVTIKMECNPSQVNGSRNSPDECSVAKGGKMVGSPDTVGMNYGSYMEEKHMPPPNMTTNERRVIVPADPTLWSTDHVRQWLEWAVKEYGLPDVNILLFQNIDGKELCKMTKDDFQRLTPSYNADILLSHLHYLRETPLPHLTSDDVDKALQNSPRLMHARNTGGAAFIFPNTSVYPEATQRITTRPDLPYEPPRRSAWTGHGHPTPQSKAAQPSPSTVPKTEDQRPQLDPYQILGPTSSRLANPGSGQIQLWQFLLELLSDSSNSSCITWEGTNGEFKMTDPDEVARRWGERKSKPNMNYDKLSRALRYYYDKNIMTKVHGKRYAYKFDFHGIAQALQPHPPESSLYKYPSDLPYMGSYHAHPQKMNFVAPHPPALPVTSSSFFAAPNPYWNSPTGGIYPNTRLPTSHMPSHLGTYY
# Outline: as §1
# [4] = biological target: T4, EHF (Homo sapiens, UniProt Q9NZC4 1-300)
# T4 sequence: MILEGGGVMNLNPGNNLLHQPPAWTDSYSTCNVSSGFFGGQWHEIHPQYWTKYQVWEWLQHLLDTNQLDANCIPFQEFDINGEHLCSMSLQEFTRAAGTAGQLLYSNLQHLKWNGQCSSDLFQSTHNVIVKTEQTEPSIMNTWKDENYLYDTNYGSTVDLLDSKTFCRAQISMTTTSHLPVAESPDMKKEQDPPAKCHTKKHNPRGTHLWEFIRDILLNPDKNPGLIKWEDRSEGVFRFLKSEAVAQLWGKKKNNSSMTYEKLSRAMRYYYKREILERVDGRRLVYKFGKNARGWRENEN
# Outline: as §1
# [5] = biological target: SPIB (Homo sapiens, UniProt Q01892 1-262)
# Chain of SPIB (Q01892 whole entry): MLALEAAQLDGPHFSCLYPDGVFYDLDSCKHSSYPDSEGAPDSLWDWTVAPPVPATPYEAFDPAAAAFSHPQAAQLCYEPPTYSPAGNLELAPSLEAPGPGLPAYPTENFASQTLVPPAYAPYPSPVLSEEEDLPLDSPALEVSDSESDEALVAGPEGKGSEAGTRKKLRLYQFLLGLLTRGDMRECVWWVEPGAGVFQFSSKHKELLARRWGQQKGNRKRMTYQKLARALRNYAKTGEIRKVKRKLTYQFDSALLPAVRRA
# Outline: as §1
# [6] = biological target: T5, ELK3 (Homo sapiens, UniProt P41970 1-407)
# T5 sequence: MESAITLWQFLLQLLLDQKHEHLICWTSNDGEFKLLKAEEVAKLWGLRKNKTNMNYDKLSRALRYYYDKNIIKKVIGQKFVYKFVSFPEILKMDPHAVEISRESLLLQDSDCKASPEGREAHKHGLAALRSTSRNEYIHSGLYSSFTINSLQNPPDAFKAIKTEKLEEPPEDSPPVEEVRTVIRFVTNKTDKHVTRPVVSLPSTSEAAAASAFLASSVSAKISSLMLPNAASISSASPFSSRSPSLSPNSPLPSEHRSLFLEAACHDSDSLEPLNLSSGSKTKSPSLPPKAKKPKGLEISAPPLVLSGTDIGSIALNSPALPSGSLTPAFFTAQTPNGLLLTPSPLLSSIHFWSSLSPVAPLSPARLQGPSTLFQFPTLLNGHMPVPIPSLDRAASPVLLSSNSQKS
# Outline: as §1
# [7] = biological target: ETV5 (Homo sapiens, UniProt P41161 1-510)
# Chain of ETV5 (P41161 whole entry): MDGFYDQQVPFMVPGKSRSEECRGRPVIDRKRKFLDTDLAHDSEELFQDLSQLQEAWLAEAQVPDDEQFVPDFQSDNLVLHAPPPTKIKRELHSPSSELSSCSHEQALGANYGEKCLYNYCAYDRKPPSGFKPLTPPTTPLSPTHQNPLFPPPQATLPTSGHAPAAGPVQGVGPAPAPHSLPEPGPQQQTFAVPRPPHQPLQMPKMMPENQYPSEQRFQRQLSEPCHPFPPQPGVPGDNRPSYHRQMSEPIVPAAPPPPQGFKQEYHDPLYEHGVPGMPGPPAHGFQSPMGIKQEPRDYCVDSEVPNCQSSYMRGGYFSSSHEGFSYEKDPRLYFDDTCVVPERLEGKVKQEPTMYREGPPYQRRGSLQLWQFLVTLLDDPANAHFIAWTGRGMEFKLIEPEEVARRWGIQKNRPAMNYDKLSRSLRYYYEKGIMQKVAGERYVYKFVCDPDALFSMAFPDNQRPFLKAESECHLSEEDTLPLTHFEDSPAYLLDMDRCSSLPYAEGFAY
# Outline: as §1
# [8] = biological target: T6, ELF3 (Homo sapiens, UniProt P78545 1-371)
# T6 sequence: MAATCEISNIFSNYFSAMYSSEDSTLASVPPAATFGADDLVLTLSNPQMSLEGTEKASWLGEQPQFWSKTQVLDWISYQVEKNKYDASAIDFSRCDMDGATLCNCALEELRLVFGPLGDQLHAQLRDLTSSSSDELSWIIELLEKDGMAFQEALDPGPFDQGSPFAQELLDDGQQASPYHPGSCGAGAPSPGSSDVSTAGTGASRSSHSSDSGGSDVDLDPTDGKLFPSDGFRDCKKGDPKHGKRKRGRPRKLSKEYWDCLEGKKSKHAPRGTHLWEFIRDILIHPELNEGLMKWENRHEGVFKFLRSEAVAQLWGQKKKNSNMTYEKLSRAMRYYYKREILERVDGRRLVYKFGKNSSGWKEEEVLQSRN
# Outline: as §1
# [9] = biological target: ETV1 (Homo sapiens, UniProt P50549 1-477)
# Chain of ETV1 (P50549 whole entry): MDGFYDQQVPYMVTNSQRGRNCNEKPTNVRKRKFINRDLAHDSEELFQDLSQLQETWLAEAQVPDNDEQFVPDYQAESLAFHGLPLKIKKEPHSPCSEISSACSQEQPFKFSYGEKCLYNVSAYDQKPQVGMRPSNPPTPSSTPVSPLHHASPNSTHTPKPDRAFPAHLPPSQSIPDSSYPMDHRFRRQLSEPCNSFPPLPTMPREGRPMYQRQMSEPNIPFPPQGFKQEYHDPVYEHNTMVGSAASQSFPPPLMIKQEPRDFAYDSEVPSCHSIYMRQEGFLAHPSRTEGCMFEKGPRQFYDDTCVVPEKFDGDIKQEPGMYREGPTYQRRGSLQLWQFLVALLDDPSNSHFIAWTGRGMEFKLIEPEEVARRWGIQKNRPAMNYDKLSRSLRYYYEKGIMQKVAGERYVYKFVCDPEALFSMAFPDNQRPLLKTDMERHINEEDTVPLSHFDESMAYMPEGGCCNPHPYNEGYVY
# Outline: as §1
# [10] = biological target: T7, ETV3L (Homo sapiens, UniProt Q6ZN32 1-361)
# T7 sequence: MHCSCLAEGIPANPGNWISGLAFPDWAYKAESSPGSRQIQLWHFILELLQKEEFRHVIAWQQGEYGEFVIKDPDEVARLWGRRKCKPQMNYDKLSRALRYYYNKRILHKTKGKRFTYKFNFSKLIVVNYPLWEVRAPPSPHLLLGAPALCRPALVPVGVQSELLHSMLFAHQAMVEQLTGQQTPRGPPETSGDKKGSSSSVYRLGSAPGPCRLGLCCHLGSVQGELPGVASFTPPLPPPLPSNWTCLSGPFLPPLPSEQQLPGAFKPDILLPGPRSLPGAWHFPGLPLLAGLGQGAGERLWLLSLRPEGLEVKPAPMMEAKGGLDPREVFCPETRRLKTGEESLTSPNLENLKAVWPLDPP
# Outline: as §1
# [11] = biological target: T8, ETV3 (Homo sapiens, UniProt P41162-2 1-143)
# T8 sequence: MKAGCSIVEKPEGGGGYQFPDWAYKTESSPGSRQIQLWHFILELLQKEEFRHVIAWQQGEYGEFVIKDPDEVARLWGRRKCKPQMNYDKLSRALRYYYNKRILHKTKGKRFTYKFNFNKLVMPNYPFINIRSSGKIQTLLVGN
# Outline: as §1
# [12] = biological target: ETV6 (Homo sapiens, UniProt P41212 1-452)
# Chain of ETV6 (P41212 whole entry): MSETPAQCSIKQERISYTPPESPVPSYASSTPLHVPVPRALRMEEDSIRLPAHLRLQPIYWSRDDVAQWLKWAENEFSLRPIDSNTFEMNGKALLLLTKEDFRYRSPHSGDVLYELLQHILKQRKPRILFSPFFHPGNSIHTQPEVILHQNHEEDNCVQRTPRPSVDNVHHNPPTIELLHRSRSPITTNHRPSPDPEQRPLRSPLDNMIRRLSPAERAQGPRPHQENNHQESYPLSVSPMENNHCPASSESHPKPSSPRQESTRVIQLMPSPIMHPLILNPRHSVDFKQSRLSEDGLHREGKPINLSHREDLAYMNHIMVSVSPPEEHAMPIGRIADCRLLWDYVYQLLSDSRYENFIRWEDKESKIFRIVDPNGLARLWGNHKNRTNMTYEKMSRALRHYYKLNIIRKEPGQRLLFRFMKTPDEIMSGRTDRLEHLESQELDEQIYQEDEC
# Outline: as §1
sequence,measurement,setting,value
GTCCGC,binding signal,[1],"1.1 fold enrichment (6-mer frequency, TF over GST control)"
same,binding signal,[2],"1 fold enrichment (6-mer frequency, TF over GST control)"
same,binding signal,[3],"1.04 fold enrichment (6-mer frequency, TF over GST control)"
same,binding signal,[4],"1.05 fold enrichment (6-mer frequency, TF over GST control)"
same,binding signal,[5],"1.03 fold enrichment (6-mer frequency, TF over GST control)"
same,binding signal,[6],"1.1 fold enrichment (6-mer frequency, TF over GST control)"
same,binding signal,[7],"1.07 fold enrichment (6-mer frequency, TF over GST control)"
same,binding signal,[8],"1.01 fold enrichment (6-mer frequency, TF over GST control)"
same,binding signal,[9],"1.08 fold enrichment (6-mer frequency, TF over GST control)"
same,binding signal,[10],"1.02 fold enrichment (6-mer frequency, TF over GST control)"
same,binding signal,[11],"1.03 fold enrichment (6-mer frequency, TF over GST control)"
same,binding signal,[12],"1.03 fold enrichment (6-mer frequency, TF over GST control)"
